Assay [1] concerns Zika virus NS2B-NS3 protease (linked construct). Put plainly: Primary screen NINDS Rhodamine qHTS for Zika virus inhibitors (AID 1347160). Also: nearly all actives have a fitted effect of over 55% in size. Also: potency is read from the fitted curve at half-maximal effect. The method in brief:
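Single-chain NS2B-NS3 protease, 25 nM, pH 8.0; compounds preincubated 15 min. Activity: Rhodamine110 release from 1.5 microM substrate over 15 min, room temperature, data fitted to 4-parameter Hill.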
For orientation: In qHTS, concentration-response curves come from the screen itself.

A short description of assay [2]: OV-KATE Cancer Cell Toxicity qHTS against the NCATS CANVASS Library (AID 1347345). In a few lines: (§1)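 Bortezomib titration and single-dose wells served as plate controls. Test compounds, 11 points, acted on 1000 cells/well for 72 h at 37 degrees C; CellTiter-Glo luminescence quantified remaining viable cells.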
Assay [3] in a line: UWB1.289 Cancer Cell Toxicity qHTS against the NCATS CANVASS Library (AID 1347347). Also: series mostly up to about 38 µM; nearly all actives have a fitted effect of over 60% in size. In a few lines: as §1
Assay [4] can be described thus: OV-SAHO Cancer Cell Toxicity qHTS against the NCATS CANVASS Library (AID 1347348). Also: series mostly up to about 38 µM; nearly all actives have a fitted effect of over 55% in size. The method in brief:
as §1

A short description of assay [5]: U-118MG Cancer Cell Toxicity qHTS against the NCATS CANVASS Library (AID 1347351). Also: series mostly up to about 38 µM. In a few lines: as §1
Assay [6] can be described thus: COV-362 Cancer Cell Toxicity qHTS against the NCATS CANVASS Library (AID 1347352). Also: series mostly up to about 38 µM. In a few lines:
(§2)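 First, 1000 cells go into each well and rest for 4 hours. Next, an 11-point dilution range is pinned in. Plates then incubate 72 hours before CellTiter-Glo addition and luminescence reading.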

A short description of assay [7]: A2780 Cisplatin Sensitive Ovarian Cancer Cell Toxicity qHTS against the NCATS CANVASS Library (AID 1347353). Also: nearly all actives have a fitted effect of over 60% in size. In a few lines:
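Cells are plated at 750 per well and rest for 4 hours. Compounds are added across eleven concentrations, and incubated 72 hours before ATP is quantified by luminescence.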

A short description of assay [8]: UWB1.289-WTBRCA1 Cancer Cell Toxicity qHTS against the NCATS CANVASS Library (AID 1347354). In a few lines:
as §2

A short description of assay [9]: HEK-293 Cancer Cell Toxicity qHTS against the NCATS CANVASS Library (AID 1347355). Also: series mostly up to about 46 µM; nearly all actives have a fitted effect of over 65% in size. The method in brief:
as §2

The nature of assay [10]: HPAF-II 24hr Apoptosis Induction qHTS against the NCATS CANVASS Library (AID 1347356). In a few lines: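 Cells seeded at 500 per well, then compounds pin-transferred in an 11-point concentration series. After 24 hours at 37 degrees C, Caspase-Glo 3/7 was added and luminescence measured following 15 min at room temperature.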
Assay [11] is described as follows: HEK293 24hr Apoptosis Induction qHTS against the NCATS CANVASS Library (AID 1347359). In a few lines: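 HEK293 cells, 500 per well, exposed to an 11-point compound series for 24 hours at 37 degrees C. Caspase 3/7 activity read by Caspase-Glo luminescence (DEVD substrate) after 15 min at room temperature.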
A short description of assay [12]: HPAF-II 18hr Apoptosis Induction qHTS against the NCATS CANVASS Library (AID 1347360). The method in brief: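 Apoptosis was scored as caspase-3/7 activity in HPAF-II pancreatic cancer cells treated 18 hours with an 11-point concentration series.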
Assay [13] in a line: HEK293 12hr Apoptosis Induction qHTS against the NCATS CANVASS Library (AID 1347361). The method in brief: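 Apoptosis in HEK293 was scored as caspase-3/7 luminescence following 12 h treatment with a compound concentration series in qHTS format.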
Assay [14] concerns NAD(P)H diaphorase (Clostridium kluyveri). Kind of assay: Diaphorse counterscreen qHTS: Assay Interference Panel against the NCATS CANVASS Library (AID 1347362). The method in brief:
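Clostridium kluyveri diaphorase in PBS + 0.01% Tween-20 preincubated 15 min with compounds. Resazurin and NADH then added for 5 min at room temperature in the dark; resorufin fluorescence read (ex 525, em 598).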
Background: The purpose of a counterscreen is to sort out artefacts and off-target activity.

The target in assay [15] is Cytochrome P450 2C19 (Homo sapiens) (UniProt P33261). Kind of assay: qHTS Assay for Inhibitors and Substrates of Cytochrome P450 2C19 (AID 899). Also: nearly all actives have a fitted effect of over 60% in size. Also: potency is read from the fitted curve at half-maximal effect. The method in brief: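 5 nM human CYP2C19 with 10uM Luciferin-H EGE (at KM) in 50mM KPO4, compound preincubated 10 min at 37C, then NADPH regeneration for 60 min at 37C. Luciferin read by luminescence after detection reagent; normalized to 57uM ketoconazole as full inhibition.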

The nature of assay [16]: qHTS Assay for Identification of Small Molecule Agonists for Thrombopoietin (TPO) Signaling Pathway (AID 917). In a few lines:
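Quantitative HTS for pathway activators: compounds were pin-transferred onto IL-3-starved Ba/F3 cells expressing human TPO receptor, TPO was added at its EC50 (26 pM final), and after 24 hrs at 37 C reporter luciferase was measured.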

Assay [17] has as its target Muscarinic acetylcholine receptor M1 (Rattus norvegicus) (UniProt P08482). Put plainly: qHTS Assay for Antagonists of Acetylcholine Muscarinic M1 Receptor: Kinetic Measurement of Intracellular Calcium Response (AID 943).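 Also: Fluo-4 calcium signal as peak divided by basal fluorescence over 4 min; series mostly up to about 35 µM; nearly all actives have a fitted effect of over 75% in size.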 The method in brief: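 Antagonism is measured as inhibition of the carbachol-evoked calcium rise in CHO cells transfected with rat M1. Cells are dye-loaded, exposed to compound for 10 min, then stimulated with 100 nM carbachol (EC80).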

For assay [18] the target is unchanged. Put plainly: qHTS Assay for Antagonists of Acetylcholine Muscarinic M1 Receptor: Measurement of IP-One Response (AID 944). Also: nearly all actives have a fitted effect of over 75% in size. The method in brief: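 Antagonist mode with rat M1 receptor transfected into CHO cells. Compound is added first for 10 min, carbachol at its EC80 follows for 30 min, and lysis reagents then allow TR-FRET detection of accumulated IP1.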

Assay [19] deals with alpha-glucosidase (Oryza sativa, rice) (UniProt Q653V4). Kind of assay: Counterscreen for Glucocerebrosidase Inhibitors: qHTS Assay for Rice alpha-Glucosidase at pH 5.0 (AID 997). In a few lines:
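Endpoint fluorogenic assay at pH 5.0: compounds (0.7 nM to 77 uM) titrated against 4 nM rice enzyme and 400 uM 4-MU-alpha-glucoside for 20 min at room temperature; NaOH/glycine stop, read ex 365/em 440 nm, Hill-fitted AC50.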

Assay [20] addresses Alpha-galactosidase (Coffea arabica) (UniProt Q42656). Kind of assay: Counterscreen for Glucocerebrosidase Inhibitors: qHTS Assay for Coffee Bean alpha-Galactosidase at pH 5.9 (AID 998). In a few lines:
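Enzyme 2 nM + cpd (0.7 nM–77 uM titration) + 4-MU-alpha-Gal 80 uM, pH 5.9 citrate/Tween-20, RT 20 min, NaOH/glycine stop pH 10, fluor 365/440. Normalized to no-enzyme and full-activity controls; Hill-fit AC50.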

The record followed here is PubChem BioAssay (NCATS).

Results filed as inconclusive are left out. The source made the active and inactive calls. Calls follow the shape of the dose curve; as a rule, active = well fitted curve in the direction sought with a large enough effect; inconclusive = small, poorly fitted or top-dose-only effect, or another doubt; inactive = no such curve, though single readings can be large; an effect the other way counts as inactive or inconclusive.

Alpha-galactosidase (Coffea arabica), sequence (Q42656 whole entry, looked up): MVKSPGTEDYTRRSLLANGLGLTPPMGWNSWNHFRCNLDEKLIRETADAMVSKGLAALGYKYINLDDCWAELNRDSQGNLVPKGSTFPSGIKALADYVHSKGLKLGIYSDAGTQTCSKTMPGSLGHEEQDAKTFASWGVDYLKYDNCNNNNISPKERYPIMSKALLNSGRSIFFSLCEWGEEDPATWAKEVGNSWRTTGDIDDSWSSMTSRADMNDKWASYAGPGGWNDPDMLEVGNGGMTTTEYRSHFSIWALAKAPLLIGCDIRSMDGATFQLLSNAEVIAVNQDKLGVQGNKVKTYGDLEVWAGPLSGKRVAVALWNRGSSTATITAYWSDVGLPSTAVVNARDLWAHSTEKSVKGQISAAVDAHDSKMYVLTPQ
Muscarinic acetylcholine receptor M1 (Rattus norvegicus), sequence (P08482 whole entry, looked up): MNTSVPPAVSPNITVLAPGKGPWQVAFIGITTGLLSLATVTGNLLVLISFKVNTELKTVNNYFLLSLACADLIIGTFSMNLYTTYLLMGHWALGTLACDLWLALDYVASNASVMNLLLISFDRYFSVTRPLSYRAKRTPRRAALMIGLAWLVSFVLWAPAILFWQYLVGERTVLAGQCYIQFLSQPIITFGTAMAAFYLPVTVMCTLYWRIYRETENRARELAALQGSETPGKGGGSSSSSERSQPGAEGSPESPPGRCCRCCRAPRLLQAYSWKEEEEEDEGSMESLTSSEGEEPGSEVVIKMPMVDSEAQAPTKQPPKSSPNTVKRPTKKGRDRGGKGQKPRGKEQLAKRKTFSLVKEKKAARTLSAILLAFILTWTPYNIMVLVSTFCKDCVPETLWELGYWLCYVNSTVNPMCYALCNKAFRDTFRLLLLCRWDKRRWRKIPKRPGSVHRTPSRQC
Cytochrome P450 2C19 (Homo sapiens), sequence (P33261 whole entry, looked up): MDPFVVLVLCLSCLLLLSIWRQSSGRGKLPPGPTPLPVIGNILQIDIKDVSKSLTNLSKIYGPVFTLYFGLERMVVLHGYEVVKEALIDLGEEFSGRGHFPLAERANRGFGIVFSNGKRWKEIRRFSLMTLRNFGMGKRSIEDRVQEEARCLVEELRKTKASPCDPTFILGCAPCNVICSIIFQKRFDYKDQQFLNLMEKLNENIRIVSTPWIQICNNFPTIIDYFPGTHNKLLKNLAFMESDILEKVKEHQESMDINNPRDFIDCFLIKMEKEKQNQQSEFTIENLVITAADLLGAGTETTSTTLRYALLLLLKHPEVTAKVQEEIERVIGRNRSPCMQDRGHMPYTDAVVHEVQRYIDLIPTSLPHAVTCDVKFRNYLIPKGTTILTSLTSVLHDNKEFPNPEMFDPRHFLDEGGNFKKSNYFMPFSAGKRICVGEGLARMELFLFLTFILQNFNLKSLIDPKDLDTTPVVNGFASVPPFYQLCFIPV

In the case of `CNCCc1ccc(O)cc1`, the Potency entry in assay [1], in [2], in assay [3], in [4], in assay [5] and in assay [6] was “inactive” throughout. Further, the Potency result in [7], in assay [8], in assay [9], in [11] and in assay [13] was “inactive” throughout. Also, the outcome in [10], in [12] and in assay [14] was inactive.
As for `N[C@H](C(=O)O)c1cc(=O)[nH]o1`, the Potency result in assay [15], in assay [17] and in [18] was “inactive” throughout. The result in [16], in assay [19] and in [20] was inactive.
For the compound `CC[N@@+]1([O-])C[C@]2(C)CC[C@@H](O)[C@@]34C5C[C@H]6CC[C@@]5(C(C[C@H]23)C41)[C@H](O)[C@@]6(O)CO` (some centres not stated), the Potency in assay [1] was 49.3 µM (active). For the same compound, the Potency entry in assay [2], in [3], in assay [4], in assay [5], in assay [6] and in assay [7] was “inactive” in each case. Also, the Potency result in [8], in assay [9], in [11] and in [13] was “inactive” in each case. Also, the compound was called inactive in assay [10], in assay [12] and in assay [14].
Consider `CCC[C@H]1CC[C@H]2[C@H](C)CCC[C@H]2N1`, for which the Potency result in assay [1], in assay [2], in [3], in [4], in assay [5] and in [6] was “inactive” each time. Moreover, the Potency entry in [7], in assay [8], in [9], in assay [11] and in assay [13] was “inactive” each time. The call in assay [10], in [12] and in assay [14] was inactive.
With `Cc1o[nH]c(=O)c1C[C@H](N)C(=O)O`, in [15], the Potency is 2.51 µM (active). Further, the outcome in [16], in [19] and in assay [20] was inactive. The Potency entry in assay [18] is “inactive”.
As for `O=C(Cc1ccc(Cl)c(Cl)c1)N1CCCC[C@H]1CN1CCCC1`, the Potency in assay [15] is 6.31 µM (active). The call in [16], in assay [19] and in [20] was inactive.
Consider `COc1ccc(C[C@H]2NC[C@H](O)[C@@H]2OC(C)=O)cc1`, for which the Potency in [15] is 3.16 µM (active).
Regarding `NC[C@H](CC(=O)O)c1ccc(Cl)cc1`, the Potency in [15] is 2.51 µM (active).
Take `CC(=O)N[C@H]1CCN2CCC[C@H]12`: the Potency entry in [1], in [2], in [3], in [4], in assay [5] and in assay [6] was “inactive” each time. The Potency entry in assay [7], in assay [8], in [9], in [11] and in assay [13] was “inactive” in each case. Moreover, the call in assay [10], in [12] and in [14] was inactive.
In the case of `O=C(O)c1ccccc1-c1c2cc(Br)c(=O)cc-2oc2[c]([Hg])c(O)c(Br)cc12`, the Potency in [15] is 3.16 µM (active).
The same measure, in the same setting: the figure for `N[C@H](Cc1o[nH]c(=O)c1Cl)C(=O)O` is 1.26 µM (active).
As to `Oc1ccc2c3c1O[C@H]1c4oc5ccccc5c4C[C@]4(O)[C@H](C2)N(CC2CC2)CC[C@@]314`, the compound was classed as inactive in assay [16], in [19] and in assay [20].
On to `COc1ccc(C23Oc4cc(OC)cc(OC)c4[C@](O)([C@H](c4ccccc4)C2C(=O)NCCCCNC(=O)c2ccccc2)[C@@H]3O)cc1` (some centres not stated), for which the Potency in assay [1] was 49.3 µM (active). For the same compound, the Potency result in [2], in [3], in [4], in [5], in assay [6] and in assay [7] was “inactive” in each case. The Potency result in assay [8], in [9], in assay [11] and in assay [13] was “inactive” throughout. Besides, the compound was called inactive in assay [10], in [12] and in [14].
